This is an account of results in PubChem BioAssay (EPA / NIEHS).

Records with an inconclusive call do not appear. Calls of active or inactive are those of the source. The calls were made as follows: active = hit-call score of the fitted dose curve at least 0.9, where 1 is the maximum; inconclusive = response in the unintended direction; inactive = score below 0.9.

One may read the AC50 as the concentration giving half of the maximal activity seen.

In one test the target is Cytochrome P450 3A4 (Homo sapiens) (UniProt P08684). Put plainly: NVS_ADME_hCYP3A4: NovaScreen (NVS) CYP450-related Enzyme Activity (ADME) Assay for human CYP3A4 (AID 2283110). Summed up: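 Recombinant CYP3A4 from insect cells, fluorescence enzyme read-out, 0.33 h after chemical addition. Acetonitrile = negative control/baseline. Primary HTS: 10 uM in duplicate; actives re-tested in concentration series.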
Sequence of Cytochrome P450 3A4 (Homo sapiens) (P08684 whole entry, looked up): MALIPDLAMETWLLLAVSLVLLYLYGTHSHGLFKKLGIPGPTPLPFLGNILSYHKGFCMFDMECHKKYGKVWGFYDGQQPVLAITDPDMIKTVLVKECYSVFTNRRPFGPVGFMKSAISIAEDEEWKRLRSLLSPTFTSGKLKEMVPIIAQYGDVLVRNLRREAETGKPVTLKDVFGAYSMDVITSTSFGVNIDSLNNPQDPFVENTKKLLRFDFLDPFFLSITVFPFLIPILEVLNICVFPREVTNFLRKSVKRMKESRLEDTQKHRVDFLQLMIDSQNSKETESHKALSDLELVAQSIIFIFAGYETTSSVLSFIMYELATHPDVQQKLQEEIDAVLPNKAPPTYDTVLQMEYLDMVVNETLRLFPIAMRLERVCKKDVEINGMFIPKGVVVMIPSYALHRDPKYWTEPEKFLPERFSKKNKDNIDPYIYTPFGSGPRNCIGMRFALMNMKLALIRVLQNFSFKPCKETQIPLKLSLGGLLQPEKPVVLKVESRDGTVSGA
In the case of `CCOC(=O)c1ccc(C2CCC(NC[C@H](O)COc3ccc(O)c(NS(C)(=O)=O)c3)CC2)cc1` (stereo partly specified), the compound was called inactive.
Regarding `CCc1cc(SCc2sc(-c3ccc(C(F)(F)F)cc3)nc2CN2CCN(c3ccc(OC)cc3)CC2)ccc1OCC(=O)O`, the compound was called inactive.
In the case of `CNS(=O)(=O)c1cc(C(=O)N2CCC(CCN3C4CCC3CC(n3c(C)nc5ccccc53)C4)(c3cccc(F)c3)CC2)c(Cl)cc1F` (stereo unspecified), the AC50 is 4.08 µM (active).
As for `CCOC(=O)COc1ccc2c(c1)CC(NCC(O)c1cccc(Cl)c1)CC2` (stereo unspecified), the compound was classed as inactive.
`O=P(OC(CCl)CCl)(OC(CCl)CCl)OC(CCl)CCl`: the AC50 is 6.65 µM (active).
For the compound `O=C(O)c1cccc(N(Cc2cccnc2)c2ccc(OC(F)F)c(OC(F)F)c2)c1`, the AC50 was 6.01 µM (active).
On to `Nc1ccc(Nc2ccccc2)cc1`, for which the AC50 is 7.5 µM (active).
Still for that read-out and setting: to `CC(C)c1cccc(C(C)C)c1N1C(=O)c2ccc(O)cc2C1=O` belongs 13.6 µM (active); to `CCN(C(=O)c1cc(C)cc(OC[C@H](C)Nc2ccncc2)c1)C(C)C`, 2.87 µM (active).
In the case of `CC(=O)OCCC(C)C`, the compound was classed as inactive.
As for `Oc1ccc2c(c1)-c1ccccc1C2`, the result was inactive.
The same measure, in the same setting: the same measure for `Cn1c(=O)cc(Oc2ccc(F)cc2F)c2cnc(NCC(C)(C)O)nc21`: “inactive”.

Another test concerns the target Cytochrome P450 2C19 (Homo sapiens) (UniProt P33261). Put plainly: NVS_ADME_hCYP2C19: NovaScreen (NVS) CYP450-related Enzyme Activity (ADME) Assay for human CYP2C19 (AID 2283113).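 As to AC50: potency for inhibition seen as loss of fluorescent signal.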 An outline of the steps:
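Cell-free assay of recombinant human CYP2C19 expressed in insect cells, with a fluorogenic substrate; fluorescence intensity read 1 hour after dosing. Loss of signal relative to acetonitrile negative control indicates inhibition. Primary screen at 10 uM in duplicate, then concentration series.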
`Cc1[nH]cnc1C[C@H]1CCc2c(C)c3ccccc3n2C1=O`: the AC50 was 0.636 µM (active).
With `CC(C)=CCCC(C)CCO` (stereo unspecified), the result was inactive.
With `CCOC(=O)c1ccc(C2CCC(NC[C@H](O)COc3ccc(O)c(NS(C)(=O)=O)c3)CC2)cc1` (stereo partly specified), the AC50 was 1.74 µM (active).
Take `CNS(=O)(=O)c1cc(C(=O)N2CCC(CCN3C4CCC3CC(n3c(C)nc5ccccc53)C4)(c3cccc(F)c3)CC2)c(Cl)cc1F` (stereo unspecified): the AC50 is 6.01 µM (active).
On the same count and under the same terms, to `CCOC(=O)COc1ccc2c(c1)CC(NCC(O)c1cccc(Cl)c1)CC2` (stereo unspecified) belongs 5.22 µM (active); to `O=P(OC(CCl)CCl)(OC(CCl)CCl)OC(CCl)CCl`, 6.38 µM (active).
On the same count and under the same terms, to `On1ccccc1=S` belongs 5.15 µM (active).
As to `O=C(O)c1cccc(N(Cc2cccnc2)c2ccc(OC(F)F)c(OC(F)F)c2)c1`, the AC50 was 4.98 µM (active).
On the same count and under the same terms, the same measure for `CN(C)c1ccc(Cc2ccc(N(C)C)cc2)cc1`: 0.727 µM (active).
Still for that read-out and setting: to `CCCCCCc1ccc(O)cc1O` belongs 4.91 µM (active).
Same read-out and setting: the same measure for `Nc1ccc(Nc2ccccc2)cc1`: 6.51 µM (active).
For the compound `CC(C)(O)c1coc(S(=O)(=O)NC(=O)Nc2c3c(cc4c2CCC4)CCC3)c1`, the AC50 is 10 µM (active).
Same read-out and setting: the same measure for `O=C(O)CC(O)C(=O)O` (stereo unspecified): 12.9 µM (active); for `CC(C)c1cccc(C(C)C)c1N1C(=O)c2ccc(O)cc2C1=O`: 5.11 µM (active).
The same measure, in the same setting: to `Cc1ccc(N)cc1O` belongs 7.57 µM (active).
`CC(C)=CCCC(C)=CC=O`: the compound was classed as inactive.
As for `Oc1ccc2c(c1)-c1ccccc1C2`, the AC50 was 5.99 µM (active).
In the case of `COc1ccc(-n2nc(C(F)F)cc2-c2ccc(S(C)=O)cc2)cc1` (stereo unspecified), the AC50 was 0.967 µM (active).
Still for that read-out and setting: the same measure for `O=C(OC[C@H]1O[C@@H](OC(=O)c2cc(O)c(O)c(OC(=O)c3cc(O)c(O)c(O)c3)c2)[C@H](OC(=O)c2cc(O)c(O)c(OC(=O)c3cc(O)c(O)c(O)c3)c2)[C@@H](OC(=O)c2cc(O)c(O)c(OC(=O)c3cc(O)c(O)c(O)c3)c2)[C@@H]1OC(=O)c1cc(O)c(O)c(OC(=O)c2cc(O)c(O)c(O)c2)c1)c1cc(O)c(O)c(OC(=O)c2cc(O)c(O)c(O)c2)c1`: 2.34 µM (active).
